SW480 rereplic – induces DNA re-replication in SW480 colon adenocarcinoma cells; SW480 DNA re-replication, Hoechst DNA content imaging, 48 h; Potency, µM (titrated, usually from 46.1 µM), for inactives: at the top dose re-replication activation, actives largely listed as activators; 340,000 compounds, 1.8% hits; AID 624297; further: potency means the concentration at half of the fitted maximal effect; % of control where 0% means no effect; nearly all actives have a fitted effect of over 55% in size
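Hoechst fluorescence of nuclei (405 nm excitation, 500-530 nm emission) measured by plate-scanning imager after 48 hr compound exposure at 37 C; re-replication scored as increased number of nuclei with elevated intensity.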
Gal4-VP16 FLuc – Gal4-VP16 reporter inhibition counter-screen | Drosophila S2 Gal4-VP16 UAS-luciferase, luminescence, 20 h | Potency, µM (top dose mostly 53.6 µM), without a hit: at the top dose activity, negative = inhibition, actives largely listed as inhibitors | 310,000 compounds, 3.5% hits | AID 2546;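 further: Gal4-VP16 expression switched on by copper sulfate through the metallothionein promoter; potency means the concentration at half of the fitted maximal effect; on the % scale 0 is the no-effect control and ±100 the full control effect; nearly all actives have a fitted effect of over 50% in size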
MCF10A rereplic – induces DNA re-replication in MCF 10a normal breast cells; MCF 10A DNA re-replication, Hoechst nuclear intensity, 48 h; 350,000 compounds, 2.9% hits; AID 624296; Potency, µM (highest dose often 46.1 µM), for inactives: at the top dose activity, positive = re-replication, usual class: activators; further: potency means the concentration at half of the fitted maximal effect; % of control where 0% means no effect; nearly all actives have a fitted effect of over 50% in size
IL-1B inflam inh – inhibitors of inflammasome signaling (IL-1 beta secretion). 360,000 compounds, 4.7% hits. AID 743279. THP-1 LPS/ATP IL-1B secretion, AlphaLISA, 16 h; stronger effect = lower value. activity change, % at 57.5 µM; in the data active means activity change below about -50%; inconclusive means mostly about -30% to -49%; further: on the % scale 0 is the no-effect control and ±100 the full control effect
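Secreted IL-1B measured by AlphaLISA bead assay after 16 h compound exposure of THP-1 cells; compounds (final up to 57.5 uM) added 1 h before LPS (250 ng/mL) and ATP (1.25 mM) stimulation; lower signal means less secretion.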
RORg inh – inhibitors of mouse ROR gamma transcriptional activity. 310,000 compounds, 5.4% hits. Drosophila S2 Gal4-RORgamma UAS-luciferase reporter, 20 h. AID 2551. P51450. Potency, µM (top dose mostly 53.6 µM), inactives show top-dose activity change, negative = inhibition, actives largely listed as inhibitors; further: potency means the concentration at half of the fitted maximal effect; on the % scale 0 is the no-effect control and ±100 the full control effect; nearly all actives have a fitted effect of over 60% in size
Target sequence (P51450 whole entry, looked up, the tested form may be a part): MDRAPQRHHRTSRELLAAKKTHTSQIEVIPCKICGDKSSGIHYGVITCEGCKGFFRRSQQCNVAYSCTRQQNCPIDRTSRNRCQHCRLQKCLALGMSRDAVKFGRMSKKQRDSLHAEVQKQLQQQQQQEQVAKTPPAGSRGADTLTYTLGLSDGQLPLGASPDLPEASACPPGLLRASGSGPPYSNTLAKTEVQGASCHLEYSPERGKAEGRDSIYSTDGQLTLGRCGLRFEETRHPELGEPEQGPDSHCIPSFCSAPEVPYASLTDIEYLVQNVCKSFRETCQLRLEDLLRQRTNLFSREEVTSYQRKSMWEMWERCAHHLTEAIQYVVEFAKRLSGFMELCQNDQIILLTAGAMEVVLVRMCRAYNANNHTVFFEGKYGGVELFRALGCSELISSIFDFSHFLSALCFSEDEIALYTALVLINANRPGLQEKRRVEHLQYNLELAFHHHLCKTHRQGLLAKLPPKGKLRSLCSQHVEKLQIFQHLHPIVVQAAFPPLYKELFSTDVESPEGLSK
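Luciferase reporter read in Schneider cells carrying Gal4-RORγ (mouse) and UAS-Photinus luciferase; cells given compound 1 h before 700 uM copper sulfate induction, then incubated 20 h at ambient temperature.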
Numbers without * were called inactive; ? = inconclusive; . = not tested or not shown; [ ] = dose if it differs, or a comment. Shown are actives, neighbours in structure and some others; about 11% of the full set was active somewhere. Unless noted, the call rests on the fitted dose curve; in most records, active means well fitted curve in the direction sought with a large enough effect; inconclusive means small, poorly fitted or top-dose-only effect, or another doubt; inactive means no such curve, though single readings can be large; an effect the other way counts as inactive or inconclusive.

SMILES	SW480 rereplic	Gal4-VP16 FLuc	MCF10A rereplic	IL-1B inflam inh	RORg inh
COc1cccc(C(=O)NCCSCc2ccccc2Cl)c1	-7%	30%	-1%	0	26%
COc1ccc(Nc2c3c(nc4ccccc24)CCC3)c(OC)c1	?	2%	?	?	1%
COc1cccc(/C=N/Nc2cc(N3CCOCC3)ncn2)c1O	?	11µM*	?	-90*	11µM*
O=C(c1cccc(F)c1)N1CCN(c2cc(N3CCCCC3)c(F)cc2[N+](=O)[O-])CC1	-2%	?	?	-74*	?
CC1CCc2nn(CC(=O)Nc3ccc(F)cc3F)cc2C1 (stereo unspecified)	3%	2%	-1%	-11	15%
COc1ccccc1CNc1nc(NCc2ccccc2SC)c2sccc2n1	.	.	.	-99*	.
CC(C)[C@H](NC(=O)c1ccc([N+](=O)[O-])cc1Cl)C(=O)N1CCN(C/C=C/c2ccccc2)CC1	25%	.	5%	-64*	.
O=C(Cc1cccc(NC(=O)C2CCCN(C(=O)c3ccccc3)C2)c1)Nc1ccc(C(=O)N2CCCCC2)cc1 (stereo unspecified)	-13%	.	-16%	-5	.
CC1(C)CC(=O)C=C(c2cccnc2)C1	-3%	.	-5%	27	.
CCC(=O)NC(=S)Nc1cccc(NC(=O)c2ccc(Cl)cc2Cl)c1	1%	6.3µM*	19%	-18	2.8µM*
O=C(N/N=C/c1cc([N+](=O)[O-])ccc1O)c1cccc(N2CCCC2=O)c1	9.2µM*	3.2µM*	22%	162	2.2µM*
Cc1cc(Cl)n2ncc(-c3ccccc3)c2n1	-9%[9.22 µM]	?	?	-99*	16µM*
COc1ccc(N=c2cc(-c3ccc(O)cc3)oc3ccccc23)cc1	0%	-12%	?	-98*	-10%
O=C(NCC(c1cccs1)N1CCOCC1)c1cccc([N+](=O)[O-])c1 (stereo unspecified)	24%	11%	7%	36	-10%
CCN(CC)S(=O)(=O)c1cccc(C(=O)NNC(=O)C2=NN(c3ccccc3)C(=O)CC2)c1	-7%	0%	-1%	0	-9%
Oc1ccc(Br)c(CN2CCN(c3ncc(Cc4ccccc4)cn3)CC2)c1	.	.	.	-19	.
CCOc1cccc2sc(N(CCCN(C)C)C(=O)c3ccc(S(=O)(=O)N4CCCCCC4)cc3)nc12	3%	-18%	5%	?	-37%
Cc1ccc(NC(=O)N2CCc3ccccc32)cc1	3%	10µM*	4%	-8	?
Cc1cccc(C(=O)NC(=S)Nc2ccc(S(=O)(=O)N3CCN(C)CC3)cc2)c1	-4%	?	?	0	13µM*
COc1ccc(NC(=O)NC23CC4CC(CC(C4)C2)C3)cc1OC	-3%	28%	4%	-13	39%
COc1ccccc1OCCNC(=O)/C=C/c1ccc([N+](=O)[O-])cc1	-28%	-26%	-72%	11	?
Cc1ccc(N=C2NC(=O)/C(=C\c3ccco3)S2)cc1	.	?	-5%	0	28%
CCc1nc2c(OCc3cc(Cl)cc(Cl)c3)cccn2c1N(C)C(=O)c1cccc(OC)c1	.	.	.	-56*	.
Cc1ccc(-c2cc(-c3ccccc3)nc(N(C)N)n2)cc1	0%	?	23%	-2	13µM*
CC(C)(C)[C@@H](O)C(Cc1ccc(Cl)cc1)n1cncn1 (stereo partly specified)	.	1%	.	.	-4%
SMILES	SW480 rereplic	Gal4-VP16 FLuc	MCF10A rereplic	IL-1B inflam inh	RORg inh
CCC(=O)N(C)C[C@H]1Oc2cc(-c3cccnc3)ccc2S(=O)(=O)N([C@H](C)CO)C[C@H]1C	.	.	.	-20	.
COc1ccc(NC(=S)Nc2ccc3nc(C)c(C)nc3c2)cc1	-1%	-3%	7%	38	11µM*
CC1(C(=O)NS(=O)(=O)c2cccc(C#N)c2)CCN1C(=O)Cc1ccc(Cl)cc1Cl (stereo unspecified)	.	.	.	-8	.
Cc1ccc(NC(=O)n2ncc3c(C)cccc32)cc1F	0%	?	5%	-6	?
O=C(NCCN1C(=O)CCC1=O)c1ccncc1	3%	-2%	4%	35	5.6µM*
CCCCC1=NN(C(=O)c2cccnc2)C(O)(C(F)(F)F)C1 (stereo unspecified)	-12%	?	-2%	23	10µM*
COc1ccc(OCC(=O)Nc2ccc3c(c2)nc(CN2CCCC2)n3C)cc1	-4%	-7%	10%	-11	-24%
CCCCNCc1nc2ccccc2c(=O)[nH]1	27%	?	19%	-52*	10µM*
Cc1nn(C2CCS(=O)(=O)C2)c(C)c1CN(C)C(=O)c1ccc(F)cc1 (stereo unspecified)	.	.	.	4	.
NC(=S)NN=C1Cc2cccc3cccc1c23	-4%	.	-3%	-9	.
Cc1ccc(N2C(=O)c3cccc4c([N+](=O)[O-])ccc(c34)C2=O)c2cccnc12	2.1µM*	-11%	2.6µM*	13	25%
CCn1c(C(=O)N2CCCC(C(=O)NCCCc3ccccc3)C2)cc2sccc21 (stereo unspecified)	11%	11µM*	?	?	?
COc1ccc(CN(C)C(=O)CNC(=O)c2ccc3ccccc3c2)c(OC)c1	-2%	-7%	14%	-17	1%
Cc1c2c(c(O)c3c(O)cccc13)C(=O)O[C@H]2C1C(N(C)C)C(O)=C(C(N)=O)C(=O)[C@H]1O (stereo partly specified)	.	-9%	.	.	8%
O=C(Nc1cccnc1)c1cc(-c2cccc(Br)c2)nc2ccccc12	3%	-16%	?	1	34%
CC(C)(C)c1ccc(-c2noc(CCC(=O)Nc3cccnc3)n2)cc1	7%	?	1%	-15	0.063µM*
COc1ccccc1OCCOCCN1CCCC1	-1%	.	3%	14	.
Cc1ccc(S(=O)(=O)N2C[C@H]3[C@H]4C(=O)N(Cc5ccccc5)C(=O)[C@H]4CC(=O)[C@H]3[C@@H]2c2cccc3ccccc23)cc1	.	.	.	-9	.
O=C1OCC2=C1C(c1ccc3c(c1)OCO3)Sc1ccccc1N2 (stereo unspecified)	1%	14µM*	15%	-11	-23%
CCOC1=C/C(=C/c2c(N)n3nc(-c4ccccc4)sc3nc2=O)C=CC1=O	-7%	3%	26µM*	46	-24%
CS(=O)(=O)Nc1ccc(-c2n[nH]c(=S)n2-c2ccccc2)cc1	4%	9%	-12%	-3	?
Cc1ccc(Cn2c(=N)n(CC(=O)c3ccc([N+](=O)[O-])cc3)c3ccccc32)cc1	?	-16%	9.2µM*	-102*	?
CCc1noc(C)c1C(=O)Nc1nnc(C2CCCCC2)s1	.	?	.	.	11µM*
C[C@@H]1NC(=O)N[C@@H]1CCCCCC(=O)O	-22%	.	?	-102*	.
O=C1/C(=C/c2ccncc2)CCC/C1=C\c1ccncc1	2.6µM*	5µM*	3.7µM*	?	6.3µM*

High-throughput results as filed in PubChem BioAssay.
